Assay results as given in the supplement of paper PMC10646978.
± gives the standard deviation.

What was measured:
Conditions in all cases: modulator concentration 10 µM
[1] = system: RAW-Dual (murine macrophage reporter line); assay: NF-kB reporter (SEAP) activity fold change vs agonist alone; higher = enhanced NF-kB activity
How it was run: (§1)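 Compound reached 10 μM final in each well by pin transfer, onto RAW-Dual murine macrophage reporter cells seeded at 50 000 per well in 384-well plates. After 1 hour at 37 °C, the cells were stimulated overnight with a PRR agonist. SEAP in the supernatant was read with QUANTI-Blue at 620 nm absorbance for NF-κB, and Lucia luciferase was read with QUANTI-Luc luminescence for IRF. Each signal was turned into fold change against the mean agonist-only control on the same plate, and two replicate plates were averaged with propagated errors.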

[2] = system: RAW-Dual (murine macrophage reporter line); assay: IRF reporter (Lucia luciferase) activity fold change vs agonist alone; higher = enhanced IRF activity
How it was run: as §1

[3] = system: RAW-Dual (murine macrophage reporter line); assay: viability score (confluency relative to resting cells, overnight) (fraction); higher = more viable, active = viable (0.7 or more)
How it was run: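 A compound met the cutoff when both of two confluency masks exceeded 70% of resting cells. Those masks were made with IncuCyte software from IncuCyte images of RAW-Dual macrophages treated overnight at 10 μM final. This is the basis of the viability score, which is confluency relative to resting cells.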

[4] = agonist: CpG ODN 1826 0.5 ug/mL

| Compound | NF-kB reporter [1, 4] | NF-kB reporter ([1]; agonist: LPS 0.1 ug/mL) | NF-kB reporter ([1]; agonist: MPLA […]) | IRF reporter ([2]; agonist: 3'3'-cGAMP 10 ug/mL) | IRF reporter ([2]; agonist: LPS 0.1 ug/mL) | IRF reporter ([2]; agonist: MPLA […]) | viability score [3] |
| --- | --- | --- | --- | --- | --- | --- | --- |
| O=[N+]([O-])c1ccc(Cl)c(C=Nc2cccc3c(N=Cc4cc([N+](=O)[O-])ccc4Cl)cccc23)c1 | 0.841 ± 0.047 | 1.07 ± 0.078 | 0.988 ± 0.086 | 0.816 ± 0.05 | 1.56 ± 0.1 | 1.26 ± 0.13 | 1 (active) |
| CC(=O)Oc1ccc2c(c1)c(C(C)=O)c(C)n2C | 0.859 ± 0.071 | 0.972 ± 0.1 | 0.963 ± 0.091 | 0.783 ± 0.028 | 1.13 ± 0.15 | 1.27 ± 0.25 | 1.02 (active) |
| CC1=NN(c2ccc(S(N)(=O)=O)cc2)C(=O)C1=Cc1ccc(N(C)C)cc1 | 1.02 ± 0.15 | 0.967 ± 0.063 | 0.947 ± 0.04 | 0.794 ± 0.2 | 0.899 ± 0.052 | 0.892 ± 0.06 | 1 (active) |
| O=c1[nH]c(=O)n([C@H]2C[C@H](O)[C@@H](CO)O2)cc1F | 1.65 ± 0.14 | 1.02 ± 0.12 | 1.11 ± 0.028 | 0.75 ± 0.042 | 0.923 ± 0.083 | 0.863 ± 0.067 | 0.669 (inactive) |
| COc1ccc(-c2cc3nc(C)cc(NCCN4CCOCC4)n3n2)cc1OC | 1.11 ± 0.086 | 0.962 ± 0.076 | 0.976 ± 0.026 | 1.06 ± 0.13 | 0.998 ± 0.12 | 1.05 ± 0.22 | 0.997 (active) |
| O=c1c2c([nH]c3c(-c4cccc5ccccc45)cnn13)CCCC2 | 1.02 ± 0.095 | 1.07 ± 0.067 | 0.913 ± 0.062 | 0.987 ± 0.027 | 1.47 ± 0.23 | 1.09 ± 0.2 | 1.01 (active) |
| CC(C)NCC(O)COc1ccc(CCOCC2CC2)cc1 (configuration not stated) | 0.927 ± 0.09 | 1.02 ± 0.1 | 1.06 ± 0.04 | 0.907 ± 0.073 | 0.897 ± 0.029 | 0.764 ± 0.098 | 1 (active) |
| NCCCCC(=O)O.O=C1c2ccccc2C(=O)C1[N+](=O)[O-] | 0.788 ± 0.16 | 0.975 ± 0.076 | 0.843 ± 0.1 | 0.929 ± 0.025 | 1.13 ± 0.16 | 1.31 ± 0.13 | 1 (active) |
| COc1ccc(C(C)NC(=O)CCc2nnc3ccc(-c4ccc(C)c(C)c4)nn23)cc1OC (configuration not stated) | 1.3 ± 0.23 | 1.06 ± 0.083 | 1.4 ± 0.38 | 0.301 ± 0.14 | 0.963 ± 0.088 | 0.623 ± 0.089 | 1.01 (active) |
| COC(=O)C1=C(C)NC(C)=C(C(=O)OCCN2CCN(C(c3ccccc3)c3ccccc3)CC2)C1c1cccc([N+](=O)[O-])c1.Cl.Cl (configuration not stated) | 0.241 ± 0.082 | 0.588 ± 0.22 | 0.799 ± 0.051 | 0.132 ± 0.008 | 0.888 ± 0.27 | 1.32 ± 0.18 | 0.975 (active) |
| O=C(NCc1nc(C2CCCCC2)cs1)c1ccc(F)cc1 | 0.898 ± 0.05 | 1.16 ± 0.11 | 0.918 ± 0.047 | 1.03 ± 0.063 | 1.26 ± 0.094 | 1.1 ± 0.09 | 0.931 (active) |
| O=C(CC1Sc2ccccc2NC1=O)Nc1ccccc1 (configuration not stated) | 0.945 ± 0.084 | 0.877 ± 0.071 | 1.03 ± 0.18 | 0.754 ± 0.11 | 1.32 ± 0.29 | 1.41 ± 0.38 | 1.02 (active) |
| CCN(CC)CCOC(=O)C(Cc1cccc2ccccc12)CC1CCCO1.O=C(O)C(=O)O (configuration not stated) | 0.672 ± 0.21 | 1.05 ± 0.061 | 0.998 ± 0.11 | 0.491 ± 0.026 | 1.12 ± 0.2 | 1.27 ± 0.13 | 0.977 (active) |
| O=C(c1ccco1)c1nc2c(n1O)CCCCC2 | 1.12 ± 0.073 | 0.995 ± 0.089 | 1.03 ± 0.028 | 0.998 ± 0.07 | 0.971 ± 0.078 | 1.03 ± 0.1 | 1 (active) |
| COc1cc2nc(N3CCN(C(=O)c4ccco4)CC3)nc(N)c2cc1OC.Cl | 0.888 ± 0.21 | 1.12 ± 0.056 | 0.953 ± 0.079 | 0.9 ± 0.032 | 1.22 ± 0.14 | 1.33 ± 0.2 | 1 (active) |
| CCN1C(=O)C(=C2SC(N3CCOCC3)=NC2=O)c2ccccc21 | 0.991 ± 0.08 | 1.07 ± 0.079 | 0.952 ± 0.064 | 0.949 ± 0.042 | 1.22 ± 0.13 | 0.978 ± 0.23 | 1.01 (active) |
| Nc1nc2c(ncn2C2CC(O)C(CO)O2)c(=O)[nH]1 (configuration not stated) | 0.96 ± 0.089 | 0.787 ± 0.059 | 0.93 ± 0.089 | 1.02 ± 0.043 | 1.26 ± 0.2 | 1.36 ± 0.28 | 1.02 (active) |
| CC(C)(C)c1nc(-c2cccc(NS(=O)(=O)c3c(F)cccc3F)c2F)c(-c2ccnc(N)n2)s1 | 2.41 ± 0.12 | 1.77 ± 0.14 | 2.36 ± 0.1 | 0.67 ± 0.079 | 0.818 ± 0.071 | 1.1 ± 0.2 | 0.763 (active) |
| CN1C2CCCC1CC(NC(=O)c1nn(C)c3ccccc13)C2.Cl (configuration not stated) | 0.712 ± 0.31 | 0.879 ± 0.044 | 0.984 ± 0.069 | 0.873 ± 0.034 | 1.13 ± 0.16 | 1.03 ± 0.19 | 0.998 (active) |
| Cc1cccc(C(=O)NC(Nc2ccccc2C(F)(F)F)C(Cl)(Cl)Cl)c1 (configuration not stated) | 0.896 ± 0.079 | 1.05 ± 0.077 | 1.22 ± 0.23 | 0.948 ± 0.05 | 1.22 ± 0.2 | 1.26 ± 0.4 | 1.01 (active) |
| Oc1ccccc1C=NNc1nc(-c2ccccc2)cc(-c2ccccc2)n1 | 0.769 ± 0.066 | 1.02 ± 0.088 | 1.03 ± 0.12 | 1.19 ± 0.12 | 1.16 ± 0.16 | 1.26 ± 0.2 | 0.987 (active) |
| Cc1oncc1C(=O)NCc1cc(C2CC2)n(C)n1 | 0.927 ± 0.087 | 0.954 ± 0.12 | 0.975 ± 0.065 | 0.946 ± 0.04 | 0.982 ± 0.072 | 0.921 ± 0.24 | 0.997 (active) |
| O=C(NN=Cc1sc2ccccc2c1Cl)c1ccncc1 | 0.918 ± 0.08 | 1.02 ± 0.091 | 0.931 ± 0.058 | 0.808 ± 0.028 | 1.5 ± 0.14 | 1.14 ± 0.11 | 1.01 (active) |
| C#CCC(Cc1cnc2nc(N)nc(N)c2n1)c1ccc(C(=O)N[C@@H](CCC(=O)O)C(=O)O)cc1 (some centres not stated) | 0.605 ± 0.045 | 0.856 ± 0.14 | 0.778 ± 0.038 | 0.774 ± 0.18 | 0.955 ± 0.032 | 0.911 ± 0.083 | 0.667 (inactive) |
| O=C(NN=Cc1c(O)ccc2ccccc12)c1[nH]ncc1I | 1.93 ± 0.15 | 1.24 ± 0.081 | 1.4 ± 0.063 | 0.491 ± 0.021 | 1.32 ± 0.076 | 1.3 ± 0.094 | 0.906 (active) |
| COc1c(C)c2c(c(O)c1C/C=C(\C)CCC(=O)OCCN1CCOCC1)C(=O)OC2 | 0.66 ± 0.12 | 0.222 ± 0.02 | 0.517 ± 0.047 | 0.608 ± 0.049 | 1.28 ± 0.13 | 1.24 ± 0.13 | 0.813 (active) |
